# PHOSPHO1 block – PHOSPHO1 (human) inhibition | Q8TCT1 | recombinant PHOSPHO1, absorbance phosphatase assay | inhibition, % at 13.3 µM | 1.1% of 290,000 active | AID 1565; in the data active = inhibition above about 60%
# Efflux pump inh – inhibitors of Candida antifungal efflux pumps expressed in yeast; S. cerevisiae Candida pump triplex, Nile Red efflux; inhibition, % at 10 µM; 0.44% of 330,000 active; AID 485275;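 active = plate passing quality check with inhibition over a set limit, or well fluorescence over plate mean plus 4 SD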;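 also: Nile Red retained in pooled yeast measured as flow cytometry median fluorescence; higher means more Nile Red kept so more efflux inhibition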
# Calb FLC – affects C. albicans growth with fluconazole. C. albicans CaCi-2 (fluconazole-resistant clinical isolate) + fluconazole, Alamar Blue growth, 48 h. growth inhibition, % (no concentration beside the values). 0.57% of 300,000 active;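 active = growth inhibition above about 58% in most replicates, limit read from the data, passing the limit was not always enough; inconclusive = exactly half the replicates above a set limit; inactive = most replicates below a set limit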;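 also: all wells also contain fluconazole at 8 µg/ml as a sub-toxic cotreatment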
# H9c2 protect – protects H9c2 cardiomyocytes from peroxide injury; AID 588492; H2O2 injury protection, ATPLite, 2 h; protection from H2O2 cell death, % at 20 µM; 0.63% of 360,000 active;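 active = compounds giving at least 50% protection of heart cells from peroxide-induced death in the single-dose screen, raw or plate-pattern-corrected value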
# KCC2 mod – modulators of human KCC2 chloride dependent transport; Q9H2X9; KCC2 cells, thallium flux FluoZin-2 fluorescence; B-score of Tl+ flux slope (higher = more flux/activation; lower = inhibition) at 10 µM; 2.2% of 190,000 active;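 active = thallium flux slope and its plate-corrected score both differing from the plate sample mean at a set confidence after two filtering rounds, in either direction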;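 also: slope of fluorescence scaled to starting intensity during 10 to 20 s after thallium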
# KCC2 sec1 – confirmation of human KCC2 transport modulators | shares compounds with KCC2 mod | HEK293-KCC2, thallium flux, FluoZin2 fluorescence; active compounds read high | normalised thallium flux (F/F0 slope) at 10 µM | 15% of 3,700 active | AID 1713;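 active = thallium flux slope above the same plate's solvent-only control mean plus 3 SD; inconclusive = the two replicate wells disagree; inactive = no significant difference from solvent-only control wells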
# KCC2 bumet counter – thallium flux despite bumetanide block in KCC2 cells, secondary assay 3; normalized thallium flux at 10 µM; AID 1714; HEK293-KCC2 + bumetanide/ouabain, thallium flux FluoZin2; active compounds read high; shares compounds with KCC2 mod; 49% of 3,700 active;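 active = thallium entry rate above the same plate's blocked-transporter control wells by more than 3 SD; inconclusive = the two repeat wells disagree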;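 also: raw slope of fluorescence over initial fluorescence between 10 and 20 s after thallium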
# KCC2 sec2 – confirmation of human KCC2 transport modulators; 23% of 3,700 active; normalized thallium flux at 10 µM; shares compounds with KCC2 mod; HEK293-KCC2, thallium flux FluoZin2 fluorescence; actives lie on both sides; F/F0 rise rate, 10–20 s post-thallium;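 active = thallium flux slope more than 3 SD above or below the plate's solvent-only control mean, mostly below; inconclusive = the two repeat wells disagreed; inactive = no significant shift from solvent-only controls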
# HEK counter1 – acts in parental HEK cells, KCC2 counter-screen. shares compounds with KCC2 mod. HEK293 parental cells, thallium flux FluoZin2, ouabain; baseline-ratio fluorescence slope, 10–20 s after thallium. thallium flux rate (normalised fluorescence) at 10 µM. 46% of 3,700 active;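 active = thallium flux rate significantly above the same plate's solvent-only control wells, beyond their mean plus 3 SD; inconclusive = the two replicate wells gave conflicting results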
# KCC2 ouabain – confirmation of human KCC2 modulators with ouabain. shares compounds with KCC2 mod. HEK293-KCC2, thallium flux FluoZin2 fluorescence; bidirectional: low = inhibitor, high = activator. raw Tl+ flux slope (below DMSO = inhibition, above = activation) at 10 µM. 48% of 3,700 active. AID 1717;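 active = thallium flux slope beyond 3 SD from same-plate DMSO control mean in most replicates, usually higher, sometimes lower; inconclusive = repeat tests gave conflicting results; inactive = no significant difference from controls in most replicates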;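 also: slope of initial-normalized fluorescence between seconds 10 and 20 after thallium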
# HEK293 Tl flux2 – parental HEK flux effect, counter-screen 2 | shares compounds with KCC2 mod | HEK293 parental, thallium flux FluoZin-2 fluorescence slope | thallium flux slope at 10 µM | 33% of 3,700 active | AID 1718;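 active = thallium flux slope above the same plate's solvent-control mean plus 3 SD in both duplicate wells; inconclusive = duplicate wells that disagreed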;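 also: run without ouabain in cells lacking the KCC2 cotransporter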
# A number is an active result; - = inactive; ? = inconclusive; . = not tested or not shown. Rows were chosen to be rich in hits. Some 3.3% of all compounds tested hit in one or more screens of this group.
SMILES,PHOSPHO1 block,Efflux pump inh,Calb FLC,H9c2 protect,KCC2 mod,KCC2 sec1,KCC2 bumet counter,KCC2 sec2,HEK counter1,KCC2 ouabain,HEK293 Tl flux2
Cc1cc(NC(=O)CCC(=O)N(Cc2ccco2)C2(C(=O)NC3CCCC3)CCCCC2)no1,-,-,-,-,.,.,.,.,.,.,.
CN(Cc1ccccc1)C(=O)c1ccc(NC(=O)Cc2cccc(NC(=O)C3CCCN(C(=O)C4CCCC4)C3)c2)cc1 (centres undefined),.,-,.,-,.,.,.,.,.,.,.
COc1ccc(C/C(C)=N/NC(=S)Nc2ccc(C(C)C)cc2)cc1,-,-,-,-,-,.,.,.,.,.,.
O=c1cc(-c2c(F)c(F)c(F)c(F)c2F)oc2ccccc12,-,-,-,-,-,.,.,.,.,.,.
O=C(Nc1ccc(S(=O)(=O)N2CCOCC2)cc1)c1ccc(=O)[nH]c1,-,-,-,.,-,.,.,.,.,.,.
O=C(COc1cccc2cccnc12)Nc1ccccc1N1CCOCC1,-,-,-,-,-5.6,?,-,-,0.005,-,?
COc1ccc(NC(=O)CSc2nnc(CNc3ccc(F)cc3)o2)c(OC)c1,-,-,-,-,-4.1,-,-,-,-,?,-
S=c1[nH]nc(-c2cc(-c3ccsc3)n[nH]2)n1-c1cccc2ccccc12,-,-,-,-,-,.,.,.,.,.,.
CCCN(Cc1nnc(-c2ccccc2Cl)o1)C(=O)c1cc(S(=O)(=O)N2CCOCC2)ccc1F,.,-,-,-,.,.,.,.,.,.,.
O=c1[nH]cnc2c1c(-c1ccccc1)cn2-c1ccccc1,-,-,-,-,.,.,.,.,.,.,.
Cc1ccc(SCCNC(=O)c2ccc(C)c(S(=O)(=O)Nc3ccccc3C)c2)cc1,-,-,-,-,.,-,?,-,-,0.015,-
COc1ccc(N(C(=O)C2COc3ccccc3O2)C(C(=O)NC2CCCCC2)c2ccccc2)cc1OC (centres undefined),-,-,-,-,-,.,.,.,.,.,.
CCOC(=O)c1c(C)[nH]c(C(=O)OCC(=O)N2CCN(S(=O)(=O)c3ccc(C)cc3C)CC2)c1C,.,-,.,-,.,.,.,.,.,.,.
CCOC(=O)C(C)Sc1nc2ccccc2c(=O)n1CC (centres undefined),-,-,.,-,-,.,.,.,.,.,.
O=C1NC[C@@H](Cc2cccc3ccccc23)N(CC2CCCCC2)C1=O,-,-,-,-,-3,-,-,0.024,-,-,-
Cc1ccnc(NC(=S)NC(=O)c2ccco2)c1,-,-,-,-,7.52,0.0152,0.0565,-,0.0204,0.0456,0.0131
COC(=O)c1ccc(-n2c(C)cc(C(=O)CCl)c2C)cc1,-,-,-,-,-,.,.,.,.,.,.
COc1cc2c3c(c1)c(N=NC(N)=S)c(O)n3C(C)(C)C=C2C,-,-,-,-,21,?,0.026,-,0.017,?,0.014
Fc1ccccc1-n1c(-c2ccc3ccccc3n2)n[nH]c1=S,-,-,-,-,4.5,-,0.022,?,?,?,-
CC(C)(C)c1ccc(C(=O)/C=C2\NC(=O)CS2)cc1,-,-,-,-,31,-,0.049,0.05,0.035,0.043,0.037
CC1N(C(=O)N(C)C)CCN1S(=O)(=O)c1ccccc1 (centres undefined),-,-,-,-,.,.,.,.,.,.,.
O=C1C2Sc3[nH]c(=O)sc3C(c3ccccc3)C2C(=O)N1c1ccc(Cl)cc1 (centres undefined),-,-,.,-,-9.8,-,0.013,0.024,0.01,0.011,-
CCOCC(=O)Nc1ccc2c(c1)N(S(=O)(=O)c1cccs1)CCC2,.,-,-,-,.,.,.,.,.,.,.
CCS(=O)(=O)NCc1ccc2c(c1)cc(C)n2C,-,-,-,-,-3.1,-,-,-,-,-,-

# Compound activity deposited in PubChem by several laboratories.
